Compound activity (PubChem)
Pf apPOL inh: Pf-apPOL inhibitors, biochemical, fluorescence | hit rate 0.25% among 210,000 | Plasmodium falciparum apicoplast DNA polymerase (apPOL) | inhibition, % at 10 µM | Recombinant Pf-apPOL, molecular beacon fluorescence, 1.5 h | AID 1794808, 2022
mHTT-CaM PPI inh: mutant huntingtin-calmodulin interaction inhibitors – biochemical, AlphaScreen, primary screen | AID 1671202, 2021 | inhibition, % at 15 µM | hit rate 3.6% among 190,000 | AlphaScreen His-mHTT/GST-CaM binding, luminescence | P42858
Target sequence (P42858 whole entry, looked up, change not shown): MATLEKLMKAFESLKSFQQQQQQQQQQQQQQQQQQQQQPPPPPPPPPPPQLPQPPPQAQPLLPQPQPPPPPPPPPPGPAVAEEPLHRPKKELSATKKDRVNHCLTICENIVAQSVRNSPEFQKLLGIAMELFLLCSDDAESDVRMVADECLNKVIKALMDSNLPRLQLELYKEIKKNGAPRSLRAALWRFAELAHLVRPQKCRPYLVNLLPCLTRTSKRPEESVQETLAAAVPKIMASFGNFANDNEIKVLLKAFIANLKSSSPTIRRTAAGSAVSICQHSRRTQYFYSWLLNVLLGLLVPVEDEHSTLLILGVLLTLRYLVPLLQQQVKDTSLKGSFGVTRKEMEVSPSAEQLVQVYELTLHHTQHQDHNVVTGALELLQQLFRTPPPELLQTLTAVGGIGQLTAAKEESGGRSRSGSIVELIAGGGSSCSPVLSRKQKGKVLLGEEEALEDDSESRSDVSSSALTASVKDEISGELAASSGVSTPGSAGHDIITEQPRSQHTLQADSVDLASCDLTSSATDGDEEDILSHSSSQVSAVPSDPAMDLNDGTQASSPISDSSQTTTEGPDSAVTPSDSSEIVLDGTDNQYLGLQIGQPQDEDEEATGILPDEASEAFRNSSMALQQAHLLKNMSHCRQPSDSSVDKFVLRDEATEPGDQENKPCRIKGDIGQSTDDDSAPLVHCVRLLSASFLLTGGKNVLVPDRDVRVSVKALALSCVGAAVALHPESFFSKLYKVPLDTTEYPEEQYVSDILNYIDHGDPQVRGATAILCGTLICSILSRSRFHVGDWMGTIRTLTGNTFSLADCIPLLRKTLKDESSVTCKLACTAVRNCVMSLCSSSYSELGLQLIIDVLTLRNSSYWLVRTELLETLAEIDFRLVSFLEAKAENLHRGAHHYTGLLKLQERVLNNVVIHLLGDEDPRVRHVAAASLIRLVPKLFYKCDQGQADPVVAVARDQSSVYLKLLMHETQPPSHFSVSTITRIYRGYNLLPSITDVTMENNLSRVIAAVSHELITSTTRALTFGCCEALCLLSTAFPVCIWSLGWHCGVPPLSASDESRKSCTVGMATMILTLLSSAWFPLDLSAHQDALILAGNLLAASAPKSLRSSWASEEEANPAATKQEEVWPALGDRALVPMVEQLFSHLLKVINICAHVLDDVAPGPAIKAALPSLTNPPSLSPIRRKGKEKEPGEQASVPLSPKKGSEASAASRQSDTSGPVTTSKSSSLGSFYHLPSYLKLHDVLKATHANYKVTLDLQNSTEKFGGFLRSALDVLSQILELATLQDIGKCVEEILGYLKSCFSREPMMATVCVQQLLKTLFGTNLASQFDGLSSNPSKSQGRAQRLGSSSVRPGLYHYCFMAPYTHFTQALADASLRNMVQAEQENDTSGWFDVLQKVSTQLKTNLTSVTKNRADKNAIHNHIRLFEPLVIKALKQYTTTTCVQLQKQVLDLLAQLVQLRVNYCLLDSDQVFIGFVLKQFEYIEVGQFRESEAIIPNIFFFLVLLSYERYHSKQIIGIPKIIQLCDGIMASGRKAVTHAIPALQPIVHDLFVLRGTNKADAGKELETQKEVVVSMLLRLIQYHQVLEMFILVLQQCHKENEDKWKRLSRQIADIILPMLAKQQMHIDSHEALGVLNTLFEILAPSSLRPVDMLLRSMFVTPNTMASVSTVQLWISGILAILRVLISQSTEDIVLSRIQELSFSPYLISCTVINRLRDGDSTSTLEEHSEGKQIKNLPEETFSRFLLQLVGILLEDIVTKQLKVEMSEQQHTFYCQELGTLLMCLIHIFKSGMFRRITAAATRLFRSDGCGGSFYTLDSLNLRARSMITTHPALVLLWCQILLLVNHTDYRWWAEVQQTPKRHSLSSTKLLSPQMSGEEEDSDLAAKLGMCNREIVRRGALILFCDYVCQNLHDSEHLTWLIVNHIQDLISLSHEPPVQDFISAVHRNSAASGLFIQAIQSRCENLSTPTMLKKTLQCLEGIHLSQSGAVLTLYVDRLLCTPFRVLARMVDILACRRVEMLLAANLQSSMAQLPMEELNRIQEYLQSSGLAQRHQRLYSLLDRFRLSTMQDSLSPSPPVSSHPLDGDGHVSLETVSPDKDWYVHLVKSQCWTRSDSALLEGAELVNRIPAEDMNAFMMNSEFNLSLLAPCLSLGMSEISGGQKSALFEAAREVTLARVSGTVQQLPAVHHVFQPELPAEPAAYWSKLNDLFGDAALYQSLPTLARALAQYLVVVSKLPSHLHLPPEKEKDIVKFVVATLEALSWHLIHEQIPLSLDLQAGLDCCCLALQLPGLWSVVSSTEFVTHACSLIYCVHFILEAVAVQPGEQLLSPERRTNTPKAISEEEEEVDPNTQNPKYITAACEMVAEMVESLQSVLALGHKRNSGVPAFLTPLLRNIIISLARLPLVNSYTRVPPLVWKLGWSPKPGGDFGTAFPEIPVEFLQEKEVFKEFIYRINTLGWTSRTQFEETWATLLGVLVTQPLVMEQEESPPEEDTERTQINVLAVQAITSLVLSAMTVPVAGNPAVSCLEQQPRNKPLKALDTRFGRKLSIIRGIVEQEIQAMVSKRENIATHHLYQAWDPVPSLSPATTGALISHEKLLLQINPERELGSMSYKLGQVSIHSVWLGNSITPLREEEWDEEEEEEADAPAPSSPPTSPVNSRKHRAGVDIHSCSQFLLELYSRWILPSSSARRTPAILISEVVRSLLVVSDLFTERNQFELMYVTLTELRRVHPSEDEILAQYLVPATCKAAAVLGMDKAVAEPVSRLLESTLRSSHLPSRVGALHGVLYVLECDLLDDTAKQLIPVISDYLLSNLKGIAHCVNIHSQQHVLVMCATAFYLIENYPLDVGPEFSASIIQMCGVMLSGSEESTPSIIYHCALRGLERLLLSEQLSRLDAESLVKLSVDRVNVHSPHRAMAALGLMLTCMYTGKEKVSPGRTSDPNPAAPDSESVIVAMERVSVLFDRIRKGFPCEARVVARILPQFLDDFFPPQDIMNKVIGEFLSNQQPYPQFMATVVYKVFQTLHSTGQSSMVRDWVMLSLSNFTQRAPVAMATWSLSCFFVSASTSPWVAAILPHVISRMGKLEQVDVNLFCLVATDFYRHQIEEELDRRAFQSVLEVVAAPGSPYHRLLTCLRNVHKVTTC
Of the large screens only hits and unclear results are named; the others gave an inactive call. Shown are actives, neighbours in structure and some others; about 3.5% of the full set was active somewhere. Rule as the data show it: active = inhibition above about 50%; inactive = the rest.

CN(C)CCNC(=O)C1CCN(Cc2cc3ccccc3n2Cc2ccccc2)CC1	mHTT-CaM PPI inh 100
O=C(Nc1ccc(Nc2ccccc2)cc1)c1ccccc1F	none
CN1C(=O)/C(=C2\SC(=S)N(CC3CCCO3)C2=O)c2cc(Br)ccc21 (stereo unspecified)	none (no result: Pf apPOL inh)
Cc1cc(C)cc(N2C(=O)CSC2c2ccc(Br)cc2)c1 (stereo unspecified)	none
Cc1cc(C)cc(N=Cc2[nH]c3ccc(Br)c(Cl)c3c2O)c1	none
CC(C)C1C(=O)N(Cc2cn(CCC3OCCO3)nn2)CCS(=O)(=O)N1Cc1ccc(-c2ccc(F)nc2)cc1 (stereo unspecified)	none
CC1C(=O)C(C)C(c2ccc(F)cc2)NC1c1ccc(F)cc1 (stereo unspecified)	none
COCCn1cc(NC(=O)N2CCN(c3ccc(F)cc3)CC2)c2ccccc21	none
CCN(CC)C(=O)CC[C@H]1CC[C@]2(CCCN(C(=O)c3ccno3)C2)O1	none
O=C1NN(c2ccc(Cl)c(Cl)c2)C(=O)/C1=C/c1ccccc1	mHTT-CaM PPI inh 96
Cc1ccc(C2NC(=O)c3c(sc4c3CCN(C)C4)N2)c(O)c1 (stereo unspecified)	none
CCn1c(=O)c(-c2nc(-c3ccc(Cl)cc3)no2)c(O)c2ccccc21	none
COc1cccc(CNC(=O)c2c[nH]n3c(=O)c(Cl)c(C)nc23)c1	mHTT-CaM PPI inh 52
COC(=O)C1OC(O)C(O)C(O)C1O (stereo unspecified)	Pf apPOL inh 96 (no result: mHTT-CaM PPI inh)
CCc1c(C)c(C#N)c2nc3ccccc3n2c1NCCOC	none
O=c1[nH]nc(C2CCCN(Cc3ccccn3)C2)n1-c1ccccc1 (stereo unspecified)	none
CCc1cccc2c1NC(c1ccc(OC)c([N+](=O)[O-])c1)C1CC=CC21 (stereo unspecified)	mHTT-CaM PPI inh 59.0
Cc1[nH]nc2c1C1(C(=O)N(C)c3ccccc31)C(C#N)=C(N)O2 (stereo unspecified)	none
COc1ccccc1N1CCN(C(C)C(=O)Nc2ccc(F)cc2)CC1 (stereo unspecified)	none
COc1ccc(-c2ccoc2)cc1[C@H]1[C@H]2C=CC[C@@H](C)[C@@H]2C(=O)N1Cc1ccccc1	mHTT-CaM PPI inh 86.1
COc1ccccc1N(C)c1cc2c(c3c1ccn3C)C1CCC2C1 (stereo unspecified)	mHTT-CaM PPI inh 83
CN(C)CCN(C)C1CC2CCC1C2 (stereo unspecified)	none
Cc1ccc(O)c(N=C2C(=O)Nc3ccccc32)c1	mHTT-CaM PPI inh 56
Cc1nc2nc(SCC(=O)NCC3CCCO3)nn2c(C)c1Cc1ccccc1Cl (stereo unspecified)	none
O=C(NCc1cccc(Cl)c1)C1CCN(c2cncnc2N2CCCC2)CC1	mHTT-CaM PPI inh 52
COc1ccc(-c2coc3c4c(ccc3c2=O)OCN(C2CCS(=O)(=O)C2)C4)cc1OC (stereo unspecified)	none
Cc1c(CCC(C)C)c(-n2ccnc2)n2c(nc3ccccc32)c1C#N	none
C=CCNC(=O)c1c[nH]c2ccc(S(=O)(=O)N(C)c3ccc(Cl)cc3F)cc2c1=O	none
O=C(c1cccs1)N1CCN(c2ccc3nnc(-c4ccco4)n3n2)CC1	mHTT-CaM PPI inh 56
CCOC(CNC(=O)c1ccc2c(c1)ncn2-c1ccc(C)c(Cl)c1)OCC	none
Cc1ccccc1-c1cc2c(c3c1ccn3C)C1CCC2C1 (stereo unspecified)	none
COc1cccc(CN2CCC(O)CC2)c1	none
CCc1ccc(C2CC(c3ccccc3Cl)n3nc(N)nc3N2)cc1 (stereo unspecified)	none
Cc1c(Br)cc(C(=O)N2CCOCC2)c(C)c1C	none
O=C(NCc1ccccc1)N1CCCC1c1cccc(F)c1 (stereo unspecified)	none
Cn1c(=O)[nH]c(=O)c2ncn(CC(=O)c3ccccc3)c21	none
CCc1ccc(-n2[nH]c(=O)c(C=c3c(C)c(C#N)c4nc5ccccc5n4c3=O)c2O)cc1	mHTT-CaM PPI inh 57
Cc1cc(C)c(S(=O)(=O)N2CCCC(C)(C(=O)NCc3ccc(F)cc3)C2)cc1C (stereo unspecified)	mHTT-CaM PPI inh 61
Oc1ccc(Cl)cc1C1=NNC(c2ccc(Br)cc2)C1 (stereo unspecified)	mHTT-CaM PPI inh 75
Cc1ccc(S(=O)(=O)N2CCCC(C)(C(=O)NCc3ccc(F)cc3)C2)cc1 (stereo unspecified)	none
Cc1ccccc1-n1nc(C(C)C)c(C(=O)N2CCOCC2)c1C(C)C	none
COc1ccccc1NC(=O)C1=C(C)Nc2nc3ccccc3n2C1c1ccc(Cl)cc1 (stereo unspecified)	mHTT-CaM PPI inh 51
COc1ccc(CNC(=O)c2cc3c(n2C)CCN(Cc2ccc(F)cc2)C3)cc1	none
O=[N+]([O-])c1ccc(C2SCCN2S(=O)(=O)c2ccc(F)cc2)cc1 (stereo unspecified)	none
C=CCn1c(SCC(=O)N2CCOCC2)nnc1-c1cccc(OC)c1	none
CC1CCN(S(=O)(=O)N2CCCC(C(=O)NC(C)C)C2)CC1 (stereo unspecified)	Pf apPOL inh 95
COc1ccc(CN=Cc2[nH]c3ccc(Br)c(Cl)c3c2O)cc1	mHTT-CaM PPI inh 69.0
CCOc1ccc(C2=C/C(=C\c3cccs3)C(=O)O2)cc1	Pf apPOL inh 52.4
COC(=O)c1cccc(C(=O)Nc2ccc(Cl)cc2C)n1	none
COc1ccccc1NC(=O)c1c(NCc2cccc(F)c2)sc2c1CCC2	mHTT-CaM PPI inh 63
CC(=NCCN1CCOCC1)c1c(C(F)(F)F)[nH]n(-c2nc3ccccc3s2)c1=O	none
Cc1cc(C2CC(C(=O)NCc3cccnc3)CN(C(=O)NC(C)C)C2)ccc1F (stereo unspecified)	mHTT-CaM PPI inh 67
O=C(NCc1cccc(Cl)c1)c1cn2ccncc2n1	none
CCOc1ccccc1CN1CCc2nc(N3CCN(CC)CC3)ncc2C1	none
CCc1c(C)nc2c(-c3ccccc3)c(Cc3ccc(OC)cc3)[nH]n2c1=O	none
CCN(C)c1cc(Oc2ccc(C)cc2OC)ncn1	none
O=C(Nc1cccc(N=Cc2cc(Br)ccc2O)c1)c1ccco1	none
Cc1cc(C2CCCN2C(=O)NCC(C)C)no1 (stereo unspecified)	none
O=C(COc1ccc(Cl)cc1)Nc1nnc(Cc2cccs2)o1	mHTT-CaM PPI inh 78
COc1cccc2cc(C(=O)Nc3nnc(Cc4ccc(Cl)s4)o3)oc12	none
COCCCNC(=O)N1CCC(N2CCN(Cc3cccc(C)c3)C2=O)CC1	none
C=C1C2(C(=O)Nc3ccc(F)cc3)CCC(C2)C1(C)C (stereo unspecified)	none
Cc1ccc(CNC(=O)c2c[nH]n3c(=O)cc(CSc4ccc(Cl)cc4)nc23)cc1	mHTT-CaM PPI inh 65
O=C1Nc2ccc(Br)cc2/C1=C/c1ccc([N+](=O)[O-])o1	mHTT-CaM PPI inh 71.0
O=C1c2cccc(N3CCOCC3)c2C(=O)c2cccc(Cl)c21	mHTT-CaM PPI inh 84
COc1cccc(C2=NC(c3cccnc3)NC(c3ccccc3O)C2)c1 (stereo unspecified)	none
CC(C)(C)c1ccc(C(=O)Nc2nnc3ccccn23)cc1	none
CCCC(=O)NC(c1cccc(F)c1)c1ccc2cccnc2c1O (stereo unspecified)	mHTT-CaM PPI inh 100
O=[N+]([O-])c1ccc(N2N=C(c3ccc(O)cc3)CC2c2ccc(F)cc2)cc1 (stereo unspecified)	mHTT-CaM PPI inh 98.0
COc1c(Cl)cc(C(=O)Nc2ccc([N+](=O)[O-])cc2C)cc1Cl	none
CCCCSc1nnc2c(n1)OC(/C=C/c1ccco1)Nc1ccccc1-2 (stereo unspecified)	none
